Laboratory results reported in the supplement of paper PMC10849652.
The full data set covers some 7,900 targets. This sample favours those with a hit. About 0.6% of all pairs of compound and target were hits.

The targets below were run with c1cn2cc(-c3ccc4cn[nH]c4c3)nc(Nc3ccc(N4CCOCC4)cc3)c2n1 [entospletinib] (assay: log2 fold change, soluble protein after heating vs DMSO (PISA); higher = thermal stabilisation; K562 cells, 10 uM, 30 min; active = over 0.2 and 3.5 SD of the protein, either way, in both replicates (recomputed)).
Outline: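 Soluble protein was defined as the supernatant after 21,000xg for 90 min. It came from K562 cells at 2×10^6 cells/mL given 10 μM compound for 30 min, heated in aliquots for 3 min across 48°C-58°C, pooled, and extracted in PBS with 0.5% NP-40 at 4°C, and was quantified by TMTpro 16plex LC-MS/MS with equalised channel sums. Thermal stability against control samples, from duplicates, is reported as log2 fold change.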

Sequence of UniProt P49448 (P49448 whole entry, looked up): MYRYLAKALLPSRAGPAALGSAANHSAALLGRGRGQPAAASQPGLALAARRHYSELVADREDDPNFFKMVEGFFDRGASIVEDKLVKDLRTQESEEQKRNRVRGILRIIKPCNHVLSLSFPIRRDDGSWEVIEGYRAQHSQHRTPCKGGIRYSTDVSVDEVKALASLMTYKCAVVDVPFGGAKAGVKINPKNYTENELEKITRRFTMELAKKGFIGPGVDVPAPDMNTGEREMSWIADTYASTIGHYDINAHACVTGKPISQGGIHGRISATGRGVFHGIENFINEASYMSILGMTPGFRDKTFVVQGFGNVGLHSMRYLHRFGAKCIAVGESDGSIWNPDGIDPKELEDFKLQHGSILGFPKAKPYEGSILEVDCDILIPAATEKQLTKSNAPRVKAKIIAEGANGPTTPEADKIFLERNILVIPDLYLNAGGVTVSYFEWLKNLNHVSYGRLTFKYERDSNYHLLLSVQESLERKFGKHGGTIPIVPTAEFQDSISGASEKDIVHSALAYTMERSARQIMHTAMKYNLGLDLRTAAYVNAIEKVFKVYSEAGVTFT
Sequence of UniProt Q92917 (Q92917 whole entry, looked up): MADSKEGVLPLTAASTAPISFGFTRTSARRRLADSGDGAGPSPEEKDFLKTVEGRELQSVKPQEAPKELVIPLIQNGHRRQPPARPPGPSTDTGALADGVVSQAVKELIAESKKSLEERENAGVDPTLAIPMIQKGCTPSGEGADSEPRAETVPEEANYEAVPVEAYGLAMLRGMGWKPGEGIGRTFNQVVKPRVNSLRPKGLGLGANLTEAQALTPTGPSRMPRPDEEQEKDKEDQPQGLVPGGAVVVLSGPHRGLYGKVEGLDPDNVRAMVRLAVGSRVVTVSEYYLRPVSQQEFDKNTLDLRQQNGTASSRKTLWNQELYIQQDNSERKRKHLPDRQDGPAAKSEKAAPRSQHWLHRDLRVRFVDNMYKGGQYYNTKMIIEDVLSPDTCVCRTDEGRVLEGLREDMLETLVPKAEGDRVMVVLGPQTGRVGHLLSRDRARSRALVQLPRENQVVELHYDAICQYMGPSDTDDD
Sequence of UniProt P31150 (P31150 whole entry, looked up): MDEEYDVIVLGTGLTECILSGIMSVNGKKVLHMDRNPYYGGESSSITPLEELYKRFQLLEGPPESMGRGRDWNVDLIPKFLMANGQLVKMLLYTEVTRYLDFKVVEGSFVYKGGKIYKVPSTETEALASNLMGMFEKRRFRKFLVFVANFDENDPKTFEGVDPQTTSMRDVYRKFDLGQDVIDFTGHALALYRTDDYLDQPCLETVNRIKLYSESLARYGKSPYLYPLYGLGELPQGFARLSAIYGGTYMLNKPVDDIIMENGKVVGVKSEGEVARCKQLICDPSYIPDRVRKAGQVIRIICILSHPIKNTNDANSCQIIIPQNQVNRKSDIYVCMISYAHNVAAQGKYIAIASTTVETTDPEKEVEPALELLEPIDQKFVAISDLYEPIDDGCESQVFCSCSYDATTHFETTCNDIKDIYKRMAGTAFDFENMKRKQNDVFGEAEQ
Sequence of UniProt Q9BTY2 (Q9BTY2 whole entry, looked up): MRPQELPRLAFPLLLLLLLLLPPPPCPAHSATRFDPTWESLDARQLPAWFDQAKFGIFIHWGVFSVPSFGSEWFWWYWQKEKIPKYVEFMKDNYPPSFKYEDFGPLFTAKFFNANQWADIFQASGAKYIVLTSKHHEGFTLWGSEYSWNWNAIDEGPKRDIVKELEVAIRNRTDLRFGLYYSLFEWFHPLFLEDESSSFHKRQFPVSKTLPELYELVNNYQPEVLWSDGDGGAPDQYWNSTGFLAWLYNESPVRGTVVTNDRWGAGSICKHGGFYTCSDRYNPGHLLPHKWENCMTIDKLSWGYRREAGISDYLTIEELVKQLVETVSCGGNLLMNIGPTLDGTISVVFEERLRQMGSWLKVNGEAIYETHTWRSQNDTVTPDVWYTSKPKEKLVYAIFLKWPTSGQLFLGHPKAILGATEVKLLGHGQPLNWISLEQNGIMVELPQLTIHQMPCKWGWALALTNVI
Sequence of UniProt Q9UK99 (Q9UK99 whole entry, looked up): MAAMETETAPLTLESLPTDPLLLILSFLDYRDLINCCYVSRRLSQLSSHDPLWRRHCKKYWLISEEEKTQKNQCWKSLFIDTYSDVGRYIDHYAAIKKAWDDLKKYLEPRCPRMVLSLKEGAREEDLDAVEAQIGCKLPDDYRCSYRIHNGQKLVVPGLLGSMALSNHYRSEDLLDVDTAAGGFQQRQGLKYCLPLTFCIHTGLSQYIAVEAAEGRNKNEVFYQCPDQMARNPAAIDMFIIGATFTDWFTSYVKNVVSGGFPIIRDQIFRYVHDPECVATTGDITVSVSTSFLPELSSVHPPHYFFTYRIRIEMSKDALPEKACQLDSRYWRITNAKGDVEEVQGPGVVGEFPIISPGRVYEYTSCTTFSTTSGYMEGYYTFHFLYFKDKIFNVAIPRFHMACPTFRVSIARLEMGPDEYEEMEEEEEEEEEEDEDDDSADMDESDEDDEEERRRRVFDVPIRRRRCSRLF
Sequence of UniProt Q9Y5Q8 (Q9Y5Q8 whole entry, looked up): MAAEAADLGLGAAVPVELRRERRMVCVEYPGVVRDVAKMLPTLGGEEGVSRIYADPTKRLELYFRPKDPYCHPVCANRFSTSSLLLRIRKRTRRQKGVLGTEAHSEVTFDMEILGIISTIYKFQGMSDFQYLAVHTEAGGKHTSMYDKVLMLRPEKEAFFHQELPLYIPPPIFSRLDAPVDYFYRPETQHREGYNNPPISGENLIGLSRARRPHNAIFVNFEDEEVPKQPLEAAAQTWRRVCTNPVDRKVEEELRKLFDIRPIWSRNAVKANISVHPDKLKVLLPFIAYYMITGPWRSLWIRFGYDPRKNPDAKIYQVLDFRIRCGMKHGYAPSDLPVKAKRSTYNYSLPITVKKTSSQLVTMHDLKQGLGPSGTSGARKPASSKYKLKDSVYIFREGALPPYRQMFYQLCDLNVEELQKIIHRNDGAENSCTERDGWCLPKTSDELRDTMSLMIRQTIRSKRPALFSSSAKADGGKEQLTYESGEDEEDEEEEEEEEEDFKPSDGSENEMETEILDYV
Sequence of UniProt Q02790 (Q02790 whole entry, looked up): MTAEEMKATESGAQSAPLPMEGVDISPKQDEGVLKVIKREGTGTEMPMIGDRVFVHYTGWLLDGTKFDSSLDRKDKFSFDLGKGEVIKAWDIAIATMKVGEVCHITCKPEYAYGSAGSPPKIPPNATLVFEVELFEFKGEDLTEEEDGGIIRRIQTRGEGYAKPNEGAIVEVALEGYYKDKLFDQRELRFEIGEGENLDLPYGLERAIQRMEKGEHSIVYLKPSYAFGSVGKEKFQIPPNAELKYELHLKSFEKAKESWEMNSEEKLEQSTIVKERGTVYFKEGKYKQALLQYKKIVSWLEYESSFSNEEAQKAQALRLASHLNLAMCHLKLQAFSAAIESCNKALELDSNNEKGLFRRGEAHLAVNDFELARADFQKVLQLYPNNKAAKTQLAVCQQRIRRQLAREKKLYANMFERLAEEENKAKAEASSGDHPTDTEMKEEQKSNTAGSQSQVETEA
Sequence of UniProt Q9H4A6 (Q9H4A6 whole entry, looked up): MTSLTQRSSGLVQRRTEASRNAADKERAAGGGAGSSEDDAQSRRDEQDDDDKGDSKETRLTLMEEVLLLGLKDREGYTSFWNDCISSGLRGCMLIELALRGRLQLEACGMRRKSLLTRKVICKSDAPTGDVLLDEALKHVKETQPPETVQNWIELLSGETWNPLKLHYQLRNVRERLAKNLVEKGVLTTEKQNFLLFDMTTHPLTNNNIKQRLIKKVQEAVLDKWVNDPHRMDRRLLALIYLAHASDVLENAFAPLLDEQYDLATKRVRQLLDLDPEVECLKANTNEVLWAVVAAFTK
Sequence of UniProt Q86VS8 (Q86VS8 whole entry, looked up): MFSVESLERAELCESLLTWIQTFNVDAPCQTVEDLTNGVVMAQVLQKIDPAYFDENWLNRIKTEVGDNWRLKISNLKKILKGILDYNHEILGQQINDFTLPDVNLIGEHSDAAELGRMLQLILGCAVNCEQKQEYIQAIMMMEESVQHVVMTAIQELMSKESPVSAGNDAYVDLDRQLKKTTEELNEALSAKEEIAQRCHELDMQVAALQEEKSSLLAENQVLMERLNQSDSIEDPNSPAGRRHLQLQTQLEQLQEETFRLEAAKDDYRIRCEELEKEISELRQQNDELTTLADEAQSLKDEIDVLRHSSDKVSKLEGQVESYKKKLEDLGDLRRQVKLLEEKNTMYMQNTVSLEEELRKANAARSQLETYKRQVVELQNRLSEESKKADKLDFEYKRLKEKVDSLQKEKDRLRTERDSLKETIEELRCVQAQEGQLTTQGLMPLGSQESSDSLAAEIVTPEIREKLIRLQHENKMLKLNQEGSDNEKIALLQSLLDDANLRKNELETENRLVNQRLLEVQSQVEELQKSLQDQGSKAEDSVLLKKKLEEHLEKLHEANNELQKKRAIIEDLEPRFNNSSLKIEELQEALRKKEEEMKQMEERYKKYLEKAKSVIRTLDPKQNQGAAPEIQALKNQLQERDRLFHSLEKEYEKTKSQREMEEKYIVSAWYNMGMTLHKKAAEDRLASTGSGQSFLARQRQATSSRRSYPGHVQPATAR
Sequence of UniProt P52655 (P52655 whole entry, looked up): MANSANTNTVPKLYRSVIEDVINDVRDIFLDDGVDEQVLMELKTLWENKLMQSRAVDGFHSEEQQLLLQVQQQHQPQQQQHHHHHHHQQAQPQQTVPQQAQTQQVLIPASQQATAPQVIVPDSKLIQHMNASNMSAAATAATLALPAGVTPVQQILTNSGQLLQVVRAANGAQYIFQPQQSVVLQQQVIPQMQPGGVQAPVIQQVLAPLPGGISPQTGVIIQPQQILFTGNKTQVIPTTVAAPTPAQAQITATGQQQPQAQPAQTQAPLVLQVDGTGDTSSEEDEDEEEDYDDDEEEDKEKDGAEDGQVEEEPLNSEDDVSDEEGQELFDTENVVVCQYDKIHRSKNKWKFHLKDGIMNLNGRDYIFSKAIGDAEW
Sequence of UniProt P05114 (P05114 whole entry, looked up): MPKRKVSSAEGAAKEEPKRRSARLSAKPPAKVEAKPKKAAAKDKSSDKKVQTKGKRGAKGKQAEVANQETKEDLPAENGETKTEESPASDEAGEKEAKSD

log2 fold change, inactive:
GDPD1 (UniProt Q8N9F7) 0.04
GDI1 (UniProt P31150) 0.032
FCF1 (UniProt Q9Y324) -0.269
GOLPH3 (UniProt Q9H4A6) -0.016
IFRD1 (UniProt O00458) 0.243
HSD17B12 (UniProt Q53GQ0) -0.015
GUSB (UniProt P08236) 0.11
GLIPR2 (UniProt Q9H4G4) 0.055
HIC2 (UniProt Q96JB3) 0.129
GLCCI1 (UniProt Q86VQ1) 0.007
HMGN1 (UniProt P05114) 0.089
FBL (UniProt P22087) 0.119
GTF3C5 isoform 3 (UniProt Q9Y5Q8) 0.226
GTF2A1 (UniProt P52655) 0.051
GTF3A (UniProt Q92664) 0.033
HEXB (UniProt P07686) -0.026
FERMT3 (UniProt Q86UX7) -0.005
FBXO3 (UniProt Q9UK99) 0.013
GMEB2 (UniProt Q9UKD1) 0.072
FUCA2 (UniProt Q9BTY2) -0.016
FKBP4 (UniProt Q02790) -0.019
HOOK3 (UniProt Q86VS8) 0.025
HDAC7 isoform 5 (UniProt Q8WUI4) -0.024
GSTM4 (UniProt Q03013) 0.036
ICMT (UniProt O60725) 0.303
H3-3A (UniProt P84243) -0.131
FOXO3 (UniProt O43524) -0.107
GAK (UniProt O14976) 0.371
FBXO6 (UniProt Q9NRD1) -0.055
HPCAL1 (UniProt P37235) 0.023
GLUD2 (UniProt P49448) 0.14
IFRD2 isoform 2 (UniProt Q12894) 0.29
FHOD1 (UniProt Q9Y613) 0.209
GGA2 (UniProt Q9UJY4) -0.117
FBXO7 (UniProt Q9Y3I1) -0.009
GPKOW (UniProt Q92917) -0.025
GTF2E1 (UniProt P29083) -0.048
HIP1R (UniProt O75146) -0.029
FOXK1 (UniProt P85037) 0.262
GABPA (UniProt Q06546) -0.01
